# Assay results taken from PubChem BioAssay (NCI).
# The panel holds about 83,000 compounds, 20% with a hit somewhere; the sample as a whole holds those more often.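 Results are percent growth after 48 hours of single-concentration exposure. 100 means growth as in untreated cells, lower positive values show inhibition; negative values down to -100 show cell death.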 Activity calls are given as the source filed them. How the source made its calls: active means growth percent below 10; inactive means the rest.
# Tested on: SF-268 CNS
# Assay: NCI-60 one-dose screen, 48 h (100 = growth as untreated, 0 = no growth, -100 = all killed)
# Settings: 10 µM unless noted
row,SMILES,growth
1,CCOC(=O)c1cc(C(=O)c2ccc(O)c(O)c2)n2ccc(-c3ccn4c(C(=O)c5ccc(O)c(O)c5)cc(C(=O)OCC)c4c3)cc12,88.5% (inactive)
2,CC1C(/C=N/Nc2ccccc2)C(C#N)(C#N)C1(C#N)C#N (stereo unspecified),75.4% (inactive)
3,O=C(/C=C/c1ccc(C(F)(F)F)cc1)Nc1ccc(C=C2c3ccccc3C(=O)c3ccccc32)cc1,67.3% (inactive)
4,CC/C=C\C[C@H](O)C/C=C1/C(=O)C=C[C@@]1(C)C/C=C\CCCC(=O)OC,106% (inactive)
5,COc1cc(-c2nn(-c3ccc(C(=O)O)cc3)cc2C(=O)O)ccc1O,70.3% (inactive)
6,COc1ccc(O)c(N=Nc2nccs2)c1,67.9% (inactive)
7,NCCNc1nc(Nc2ccc(-c3nc4ccccc4[nH]3)cc2)c2cn[nH]c2n1,68.1% (inactive)
8,COc1cc(-c2nn(-c3ccc(Br)cc3)cc2C(=O)O)ccc1O,87.8% (inactive)
9,OCCN1CCN(c2nc(Nc3ccc(-c4nc5ccccc5[nH]4)cc3)c3cn[nH]c3n2)CC1,-80.9% (active)
10,O=c1oc2c(C(F)(F)F)cccc2cc1-c1csc(Nc2ccc(OCCF)cc2)n1,23.3% (inactive)
11,N#Cc1nnn(-c2ccc(S(N)(=O)=O)cc2)c1NC(=O)CCl,97.6% (inactive)
12,C=C1C(=O)O[C@H]2[C@H]1CC/C(C=Nc1ccc(C(F)(F)F)cc1N)=C\CC[C@@]1(C)O[C@@H]21,23.7% (inactive)
13,CSc1ccc(-c2ccccc(=O)c2O)cc1,11.5% (inactive)
14,Clc1ccc2c(NCCNc3nc(N4CCCCC4)nc4ccccc34)ccnc2c1,2.98% (active)
15,Cn1ccnc1C(=O)/C=C/c1ccc(CC(=O)Nc2ccccc2)cc1,10.6% (inactive)
16,CC(C)CSc1nc(N)nc2c1ncn2C1OC(CO)C(O)C1O (stereo unspecified),99.9% (inactive)
17,Cc1cc(N[C@@H]2CCC[C@H](Nc3ccnc4cc(Cl)ccc34)C2)nc(N2CCCCCC2)n1,-66.2% (active)
18,CC(C)(CCCN=C(N)Nc1ccc(Cl)cc1)c1ccc(F)cc1,72.6% (inactive)
19,COc1ccc(-c2nc(SCC(=O)Nc3ccc(C(=O)/C=C/c4ccc(Cl)cc4)cc3)[nH]c(=O)c2C#N)cc1,102% (inactive)

row,SMILES,growth
1,FC(F)(F)Oc1ccc2nc3nc4ccc[nH]c4cc3c2c1,82.3% (inactive)
2,CCOC(=O)C(C)(C#N)C1C=CCCC1 (stereo unspecified),93.8% (inactive)
3,O=C1/C(=C/c2ccc(OCCCOc3ccc(Cl)cc3)cc2)N=C2SCCCN12,100% (inactive)
4,COc1cc(-c2nn(-c3ccc(C)cc3)cc2C(=O)O)ccc1O,90.4% (inactive)
5,CC(=O)c1cc2c(N)c(C(=O)Nc3cccc(F)c3C)sc2nc1C,94.3% (inactive)
6,COc1ccc(C2C(C#N)=C(N)Oc3n[nH]c(-c4cccs4)c32)cc1I (stereo unspecified),91.2% (inactive)
7,CC(=O)c1cc(C(=O)c2ccc3c(c2)Sc2ccccc2N3)n2ccccc12,29.7% (inactive)
8,CCOC(=O)c1c(C(=O)OCC)c2cc(-c3ccn4c(C(=O)c5ccccc5)c(C(=O)OCC)c(C(=O)OCC)c4c3)ccn2c1C(=O)c1ccccc1,85% (inactive)
9,Cc1cc(N2CCCC2)nc(NC2CCCC(Nc3ccnc4cc(Cl)ccc34)C2)n1 (stereo unspecified),-36.7% (active)
10,COc1ccc2c(c1)CC/C(=C\c1cncc(Br)c1)C2=O,97.1% (inactive)
11,CCc1nc(N)nc(N)c1C#CC(C)c1ccc(-c2ccncc2)cc1Cl (stereo unspecified),16.6% (inactive)
12,CC(=O)O[C@H]1C(=O)[C@@]2(C)[C@H]([C@H](OC(=O)c3ccccc3)[C@]3(O)C[C@H](OC(=O)[C@H](OC(=O)CCC(=O)OC4CCC(S/N=C(N)/N=C(\N)N(C)C)CC4)[C@@H](NC(=O)c4ccccc4)c4ccccc4)C(C)=C1C3(C)C)[C@]1(OC(C)=O)CO[C@@H]1C[C@@H]2O (stereo partly specified),38.1% (inactive)
13,CCNC(=O)Oc1ccc(/C(=C(\C)c2ccc(Cl)cc2)c2ccc(OCCN3CCCCC3)cc2)cc1,55% (inactive)
14,CCOc1ccc(C(C)=O)cc1NC(=O)c1cccc(-c2nnn(CC)n2)c1,59% (inactive)
15,CC/C=C\C[C@H]1C/C=C2/C(=O)C=C[C@H]2C/C=C\CCCC(=O)O1,39.9% (inactive)
16,COc1cccc2c1C(=O)c1c(O)c3c(c(O)c1C2=O)C[C@](O)(C(=O)CO)C[C@H]3O[C@@H]1C[C@@H](NC(=O)CCCCCN(C)C2(c3ccc(F)cc3)CC3CCC2C3)[C@H](O)[C@@H](C)O1 (stereo partly specified),36.1% (inactive)
17,O=C(CN1CCCCC1)Nc1ccc2oc(=O)ccc2c1,97.5% (inactive)
18,COc1cc(C)c(C2C(C#N)=C(N)Oc3n[nH]c(-c4cccs4)c32)cc1C(C)C (stereo unspecified),101% (inactive)
19,CCNC(=O)Oc1ccc(/C(=C(\C)c2ccc(Cl)cc2)c2ccc(OCCN(CC)CC)cc2)cc1,51.7% (inactive)

# Tested on: SF-295 CNS
# Assay: as above
# Settings: 10 µM unless noted
row,SMILES,growth
1,CCOC(=O)c1cc(C(=O)c2ccc(O)c(O)c2)n2ccc(-c3ccn4c(C(=O)c5ccc(O)c(O)c5)cc(C(=O)OCC)c4c3)cc12,102% (inactive)
2,CC1C(/C=N/Nc2ccccc2)C(C#N)(C#N)C1(C#N)C#N (stereo unspecified),70.9% (inactive)
3,O=C(/C=C/c1ccc(C(F)(F)F)cc1)Nc1ccc(C=C2c3ccccc3C(=O)c3ccccc32)cc1,59.2% (inactive)
4,CC/C=C\C[C@H](O)C/C=C1/C(=O)C=C[C@@]1(C)C/C=C\CCCC(=O)OC,107% (inactive)
5,COc1cc(-c2nn(-c3ccc(C(=O)O)cc3)cc2C(=O)O)ccc1O,94.4% (inactive)
6,COc1ccc(O)c(N=Nc2nccs2)c1,103% (inactive)
7,NCCNc1nc(Nc2ccc(-c3nc4ccccc4[nH]3)cc2)c2cn[nH]c2n1,62.9% (inactive)
8,COc1cc(-c2nn(-c3ccc(Br)cc3)cc2C(=O)O)ccc1O,101% (inactive)
9,OCCN1CCN(c2nc(Nc3ccc(-c4nc5ccccc5[nH]4)cc3)c3cn[nH]c3n2)CC1,-96% (active)
10,O=c1oc2c(C(F)(F)F)cccc2cc1-c1csc(Nc2ccc(OCCF)cc2)n1,4.4% (active)
11,N#Cc1nnn(-c2ccc(S(N)(=O)=O)cc2)c1NC(=O)CCl,98.2% (inactive)
12,C=C1C(=O)O[C@H]2[C@H]1CC/C(C=Nc1ccc(C(F)(F)F)cc1N)=C\CC[C@@]1(C)O[C@@H]21,45.4% (inactive)
13,CSc1ccc(-c2ccccc(=O)c2O)cc1,19.4% (inactive)
14,Clc1ccc2c(NCCNc3nc(N4CCCCC4)nc4ccccc34)ccnc2c1,-81.3% (active)
15,Cn1ccnc1C(=O)/C=C/c1ccc(CC(=O)Nc2ccccc2)cc1,26.2% (inactive)
16,CC(C)CSc1nc(N)nc2c1ncn2C1OC(CO)C(O)C1O (stereo unspecified),72.3% (inactive)
17,Cc1cc(N[C@@H]2CCC[C@H](Nc3ccnc4cc(Cl)ccc34)C2)nc(N2CCCCCC2)n1,-76.1% (active)
18,CC(C)(CCCN=C(N)Nc1ccc(Cl)cc1)c1ccc(F)cc1,53.1% (inactive)
19,COc1ccc(-c2nc(SCC(=O)Nc3ccc(C(=O)/C=C/c4ccc(Cl)cc4)cc3)[nH]c(=O)c2C#N)cc1,98.5% (inactive)

row,SMILES,growth
1,FC(F)(F)Oc1ccc2nc3nc4ccc[nH]c4cc3c2c1,98.2% (inactive)
2,CCOC(=O)C(C)(C#N)C1C=CCCC1 (stereo unspecified),84.3% (inactive)
3,O=C1/C(=C/c2ccc(OCCCOc3ccc(Cl)cc3)cc2)N=C2SCCCN12,66.7% (inactive)
4,COc1cc(-c2nn(-c3ccc(C)cc3)cc2C(=O)O)ccc1O,97.9% (inactive)
5,CC(=O)c1cc2c(N)c(C(=O)Nc3cccc(F)c3C)sc2nc1C,82.4% (inactive)
6,COc1ccc(C2C(C#N)=C(N)Oc3n[nH]c(-c4cccs4)c32)cc1I (stereo unspecified),94.4% (inactive)
7,CC(=O)c1cc(C(=O)c2ccc3c(c2)Sc2ccccc2N3)n2ccccc12,8.93% (active)
8,CCOC(=O)c1c(C(=O)OCC)c2cc(-c3ccn4c(C(=O)c5ccccc5)c(C(=O)OCC)c(C(=O)OCC)c4c3)ccn2c1C(=O)c1ccccc1,106% (inactive)
9,Cc1cc(N2CCCC2)nc(NC2CCCC(Nc3ccnc4cc(Cl)ccc34)C2)n1 (stereo unspecified),-80.8% (active)
10,COc1ccc2c(c1)CC/C(=C\c1cncc(Br)c1)C2=O,94.5% (inactive)
11,CCc1nc(N)nc(N)c1C#CC(C)c1ccc(-c2ccncc2)cc1Cl (stereo unspecified),10.1% (inactive)
12,CC(=O)O[C@H]1C(=O)[C@@]2(C)[C@H]([C@H](OC(=O)c3ccccc3)[C@]3(O)C[C@H](OC(=O)[C@H](OC(=O)CCC(=O)OC4CCC(S/N=C(N)/N=C(\N)N(C)C)CC4)[C@@H](NC(=O)c4ccccc4)c4ccccc4)C(C)=C1C3(C)C)[C@]1(OC(C)=O)CO[C@@H]1C[C@@H]2O (stereo partly specified),-10.5% (active)
13,CCNC(=O)Oc1ccc(/C(=C(\C)c2ccc(Cl)cc2)c2ccc(OCCN3CCCCC3)cc2)cc1,42.7% (inactive)
14,CCOc1ccc(C(C)=O)cc1NC(=O)c1cccc(-c2nnn(CC)n2)c1,7.49% (active)
15,CC/C=C\C[C@H]1C/C=C2/C(=O)C=C[C@H]2C/C=C\CCCC(=O)O1,23.3% (inactive)
16,COc1cccc2c1C(=O)c1c(O)c3c(c(O)c1C2=O)C[C@](O)(C(=O)CO)C[C@H]3O[C@@H]1C[C@@H](NC(=O)CCCCCN(C)C2(c3ccc(F)cc3)CC3CCC2C3)[C@H](O)[C@@H](C)O1 (stereo partly specified),-87.9% (active)
17,O=C(CN1CCCCC1)Nc1ccc2oc(=O)ccc2c1,106% (inactive)
18,COc1cc(C)c(C2C(C#N)=C(N)Oc3n[nH]c(-c4cccs4)c32)cc1C(C)C (stereo unspecified),101% (inactive)
19,CCNC(=O)Oc1ccc(/C(=C(\C)c2ccc(Cl)cc2)c2ccc(OCCN(CC)CC)cc2)cc1,21.3% (inactive)
